Source: ChEMBL document CHEMBL4296182, “CO-ADD screening of NIH NCI Diversity Set V”
For some of these results: Potency and affinity values are given separately.

The compounds below were run on Escherichia coli (assay: Antibacterial activity against Escherichia coli ATCC 25922 (CO-ADD:GN_001); MIC in CAMBH media using NBS plates, by Resazurin F(560/590)). Conditions: Concentration 20 uM, ASSAY_TEST Inhibition of Bacterial Growth, detection method Resazurin, Fluorescence (ex560/em590), MEDIA CAMHB, plate type 384well, CORNING #3640, time 18 hr.
Assay type: functional

Row | Compound | Inhibition [%]
1 | COc1cc(/N=N/c2ccccc2C(=O)O)ccc1O | 0.38
2 | Cc1ccc(/N=N/c2c(O)c3ccccc3[nH]c2=O)c(S(=O)(=O)N(C)C)c1 | 9.06
3 | C=C1S/C(=N\c2c(C)cccc2Cl)N(C(=O)c2sc3ccccc3c2Cl)C12CCCCC2 | -2.79
4 | NC(=N\c1ccc(N)cc1)/C(N)=N/c1ccc(N)cc1 | 7.03
5 | CCOC(=O)c1[nH]c(CO)c(C(=O)OCC)c1C | 2.06
6 | CCC12CCCN3CCc4c(n(c5ccccc45)C(O)(C(=O)OC)C1)C32 (stereo unspecified) | 2.09
7 | CC(C)C(=O)Nc1cccnc1 | 9.68
8 | O=C(c1ccccc1)c1ccc(Sc2ccc([N+](=O)[O-])cc2)cc1 | 1.44
9 | COc1ccccc1/C=C(\C#N)C(=O)O | 5.31
10 | COc1ccc2c(n1)Sc1nc3ccccc3nc1N2 | 7.15
11 | CCOC(=O)Nc1csnn1 | 13.49
12 | CC1(C)CC2(C)OC2C2(C1)N=N/C(=N/c1ccccc1)O2 (stereo unspecified) | 4.99
13 | CC1=CC(=O)CC(C)(C)C1(O)/C=C/C(C)=C/C(=O)O (stereo unspecified) | 1.66
14 | CCN(CC)CCN1C(=O)c2cccc3cc(N)cc(c23)C1=O | 10.46
15 | CCCn1cnc2c(S)nc(N)nc21 | 10
16 | CN(C)S(=O)(=O)c1ccccc1N=C=S | 10.9
17 | O=c1ccn2c(n1)SC(c1ccccc1)C2 (stereo unspecified) | 0.87
18 | COc1cccc2nc3cc(C)c(C)cc3nc12 | 12.65
19 | COC(=O)Cc1[nH]c(Cl)nc1C(N)=O | -2.69

Row | Compound | Inhibition [%]
20 | COc1cc(/C=N/N=c2\[nH]c3c(=O)n(C)c(=O)n(C)c3[nH]2)ccc1O | 14.34
21 | CCCCSc1[nH]cnc2nncc1-2 | 12.29
22 | Nc1ccc(/C=C/c2ccc3ncccc3c2)cc1 | 3.29
23 | Cc1cc2c3ccccc3ncn2n1 | 5.54
24 | CCOC(=O)c1cnc(SCC)nc1O | 0.66
25 | Cc1cccc2cc3cccc(C)c3nc12 | -1.48
26 | COC(=O)C1(C(=O)OC)C2C(=O)C3C(C21)C3(C(=O)OC(C)(C)C)C(=O)OC(C)(C)C (stereo unspecified) | 12.49
27 | Nc1c(Cl)ncnc1NCCO | 3.3
28 | O=C(Nc1cccc(Cl)c1)Nn1cnnc1 | 2.61
29 | Cc1ccc(S(=O)(=O)N(C)C)cc1[N+](=O)[O-] | -0.42
30 | COc1ccc2[nH]c(-c3ccccc3)cc2c1 | 0.95
31 | S=C1SCN(CCc2ccccc2)CN1CCc1ccccc1 | 3.19
32 | CSc1c(N(C)C)c(=O)c1=S | 11.42
33 | C#CC(C)OCC1CNC(=S)O1 (stereo unspecified) | 10.24
34 | CCC(C)NC(=O)c1cccc(C)c1 (stereo unspecified) | 12.99
35 | [O-][n+]1ccc(CC(O)(C(F)(F)F)C(F)(F)F)cc1 | -11.83
36 | N#Cc1cnn(-c2cccc(Cl)c2)c1-n1cccc1 | 14.62
37 | O=C(O)c1cc2cc(OCc3ccccc3)ccc2[nH]1 | 8.06
38 | c1ccc2c(c1)nnn2-c1ccncc1 | -7.33

The compounds below were run on Klebsiella pneumoniae. Conditions: Concentration 20 uM; ASSAY_TEST Inhibition of Bacterial Growth; detection method Absorption (OD600); MEDIA CAMHB; plate type 384well; NBS; CORNING #3640; time 18 hr.

Row | Compound | Inhibition [%]
39 | COc1cc(/N=N/c2ccccc2C(=O)O)ccc1O | 12.27
40 | Cc1ccc(/N=N/c2c(O)c3ccccc3[nH]c2=O)c(S(=O)(=O)N(C)C)c1 | 6.43
41 | C=C1S/C(=N\c2c(C)cccc2Cl)N(C(=O)c2sc3ccccc3c2Cl)C12CCCCC2 | 4.92
42 | NC(=N\c1ccc(N)cc1)/C(N)=N/c1ccc(N)cc1 | 7.69
43 | CCOC(=O)c1[nH]c(CO)c(C(=O)OCC)c1C | 19.54
44 | CCC12CCCN3CCc4c(n(c5ccccc45)C(O)(C(=O)OC)C1)C32 (stereo unspecified) | 11.45
45 | CC(C)C(=O)Nc1cccnc1 | 6.6
46 | O=C(c1ccccc1)c1ccc(Sc2ccc([N+](=O)[O-])cc2)cc1 | 19.14
47 | COc1ccccc1/C=C(\C#N)C(=O)O | 6.46
48 | COc1ccc2c(n1)Sc1nc3ccccc3nc1N2 | 4.25
49 | CCOC(=O)Nc1csnn1 | 14.72
50 | CC1(C)CC2(C)OC2C2(C1)N=N/C(=N/c1ccccc1)O2 (stereo unspecified) | 7.34
51 | CC1=CC(=O)CC(C)(C)C1(O)/C=C/C(C)=C/C(=O)O (stereo unspecified) | 3.67
52 | CCN(CC)CCN1C(=O)c2cccc3cc(N)cc(c23)C1=O | 12.53
53 | CCCn1cnc2c(S)nc(N)nc21 | 2.88
54 | CN(C)S(=O)(=O)c1ccccc1N=C=S | 5.89
55 | O=c1ccn2c(n1)SC(c1ccccc1)C2 (stereo unspecified) | 5.49
56 | COc1cccc2nc3cc(C)c(C)cc3nc12 | 1.37
57 | COC(=O)Cc1[nH]c(Cl)nc1C(N)=O | 2.53

Row | Compound | Inhibition [%]
58 | COc1cc(/C=N/N=c2\[nH]c3c(=O)n(C)c(=O)n(C)c3[nH]2)ccc1O | -8.37
59 | CCCCSc1[nH]cnc2nncc1-2 | -0.95
60 | Nc1ccc(/C=C/c2ccc3ncccc3c2)cc1 | 1.77
61 | Cc1cc2c3ccccc3ncn2n1 | 9.54
62 | CCOC(=O)c1cnc(SCC)nc1O | 10.25
63 | Cc1cccc2cc3cccc(C)c3nc12 | 1.32
64 | COC(=O)C1(C(=O)OC)C2C(=O)C3C(C21)C3(C(=O)OC(C)(C)C)C(=O)OC(C)(C)C (stereo unspecified) | 9.29
65 | Nc1c(Cl)ncnc1NCCO | 8.13
66 | O=C(Nc1cccc(Cl)c1)Nn1cnnc1 | 6
67 | Cc1ccc(S(=O)(=O)N(C)C)cc1[N+](=O)[O-] | 1.49
68 | COc1ccc2[nH]c(-c3ccccc3)cc2c1 | 16.65
69 | S=C1SCN(CCc2ccccc2)CN1CCc1ccccc1 | 4.28
70 | CSc1c(N(C)C)c(=O)c1=S | 6.17
71 | C#CC(C)OCC1CNC(=S)O1 (stereo unspecified) | 3.71
72 | CCC(C)NC(=O)c1cccc(C)c1 (stereo unspecified) | 13.06
73 | [O-][n+]1ccc(CC(O)(C(F)(F)F)C(F)(F)F)cc1 | 9.87
74 | N#Cc1cnn(-c2cccc(Cl)c2)c1-n1cccc1 | 3.39
75 | O=C(O)c1cc2cc(OCc3ccccc3)ccc2[nH]1 | 12.38
76 | c1ccc2c(c1)nnn2-c1ccncc1 | 4.04
